# From PubChem BioAssay AID624405 (Broad Institute, 2012)
# Screen size: about 1,900 compounds; about 250 (13%) were called active. Not shown: some 4% with an inconclusive outcome.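 The calls were made as follows: active = fitted curve reaches 40% rescue activity at or below the top valid dose, in every test run; inconclusive = test runs disagree, some active and some inactive; inactive = every run misses the threshold or moves the wrong way.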 A selection follows. Entries that show only a call come without a potency. Potency and affinity values are given separately.
# Test: rescue of simvastatin-induced ATP loss – cell-based, C2C12 myotubes, ATP luminescence, cherry pick, dose response (AID 624405);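 also: myotubes are challenged with simvastatin at 10 µM to lower ATP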
# Settings: 48 h, scaled: DMSO wells 0, geranylgeraniol wells 100; series mostly up to 19.5 µM
row,Structure (SMILES),outcome
1,C[C@H]1CN([C@@H](C)CO)C(=O)c2cc(NC(=O)Nc3ccc4c(c3)OCO4)ccc2O[C@@H]1CN(C)C(=O)Nc1ccc(C(F)(F)F)cc1,inactive
2,O=C(CN(Cc1ccccc1C(F)(F)F)C(=O)CNC(=O)c1ccco1)NC1CCCC1,inactive
3,Cc1cc(Cl)c(S(=O)(=O)N2CC(C)OC(C)C2)cc1OCC(N)=O (stereo unspecified),inactive
4,C[C@@H]1CN([C@@H](C)CO)C(=O)c2cc(NC(=O)CCC(F)(F)F)ccc2O[C@@H](C)CCCCO[C@@H]1CN(C)Cc1ccc(C(F)(F)F)cc1,inactive
5,Cc1ccc(C(=O)Nc2c(C(=O)N3CCOCC3)cnn2-c2ccccc2)cc1,inactive
6,Cc1cccc(NS(=O)(=O)c2ccc(-n3cccn3)cc2)c1C,inactive
7,COc1ccc(NC(=O)CC2C(=O)NCCN2C(=O)c2ccc(Cl)cc2)cc1 (stereo unspecified),inactive
8,C[C@H]1CN([C@@H](C)CO)C(=O)Cc2cc(NS(=O)(=O)c3cn(C)cn3)ccc2O[C@H]1CN(C)Cc1ccc(Cl)c(Cl)c1,inactive
9,C[C@H](CO)N1C[C@H](C)[C@@H](CN(C)S(=O)(=O)c2ccc(F)cc2)Oc2cc(Br)ccc2S1(=O)=O,inactive
10,COc1ccc(C#Cc2ccc3c(c2)O[C@H](CN(C)C(=O)Nc2cccc(OC)c2)[C@H](C)CN([C@H](C)CO)S3(=O)=O)cc1,inactive
11,COc1ccc(C#Cc2ccc3c(c2)O[C@H](CN(C)C(=O)Nc2cccc(OC)c2)[C@H](C)CN([C@@H](C)CO)S3(=O)=O)cc1,inactive
12,C[C@H]1CN([C@@H](C)CO)S(=O)(=O)c2ccc(Br)cc2O[C@@H]1CN(C)S(=O)(=O)c1ccc(F)cc1,inactive
13,C[C@H]1CN([C@@H](C)CO)S(=O)(=O)c2ccc(C#Cc3ccccc3)cc2O[C@@H]1CN(C)C(=O)Cc1ccccn1,inactive
14,C[C@H](CO)N1C[C@H](C)[C@H](CN(C)C(=O)Nc2cc(F)ccc2F)Oc2cc(C#CC3CC3)ccc2S1(=O)=O,inactive
15,O=c1oc2cc(OCc3ccc(F)cc3F)ccc2cc1-c1ccccn1,inactive
16,CC(=O)C[C@@H](O)CC(=O)[C@@H]1OC(=O)CCCCCCc2ccccc21,inactive
17,Cc1ccc(NS(=O)(=O)c2ccc(-c3ccc(=O)[nH]n3)o2)cc1Cl,inactive
18,Cc1noc(C)c1S(=O)(=O)Nc1ccc2c(c1)C(=O)N([C@@H](C)CO)C[C@H](C)[C@H](CN(C)S(=O)(=O)c1ccc(Cl)cc1)OCCCC[C@@H](C)O2,inactive
19,O=C(CN1CCOCC1)N1CCN(c2nnc(-c3ccccc3)c3ccccc23)CC1,inactive

row,Structure (SMILES),outcome
1,Nn1c(SCC(=O)Nc2ccc(S(=O)(=O)N3CCCC3)cc2)nnc1C(F)(F)F,inactive
2,CCn1c(SCC(=O)NCc2cccs2)nnc1-c1ccco1,inactive
3,CCOC(=O)c1ccn(-c2nc(-c3ccco3)cc(C(F)(F)F)n2)n1,inactive
4,Cc1occc1-c1nnc(SCC(=O)c2ccc(Cl)cc2)n1CC1CCCO1 (stereo unspecified),inactive
5,Cc1cc(Cl)c(S(=O)(=O)Nc2ccc3c(c2)OCO3)cc1OCC(N)=O,inactive
6,O=C(CN1CCN(S(=O)(=O)c2ccc(Br)cc2)CC1)Nc1ccc2c(c1)OCCO2,inactive
7,C[C@@H]1CN([C@H](C)CO)C(=O)c2cccc(NC(=O)C3CCCCC3)c2O[C@@H]1CN(C)S(=O)(=O)c1ccc(Cl)cc1,inactive
8,Cc1ccc(C2C(=O)N(C3CCC(C)CC3)CC(=O)N2C2CCCC2)cc1 (stereo unspecified),inactive
9,COc1cc(OC)cc(-c2nc(N)n[nH]2)c1,inactive
10,Cc1cccc(NC(=O)c2ccccc2C(=O)O)c1,inactive
11,O=C(Nc1cccc(NC(=O)c2ccccc2F)c1)c1ccccc1,inactive
12,C[C@H](CO)N1C[C@H](C)[C@@H](CN(C)C(=O)Nc2ccc(F)cc2)OCCCC[C@H](C)Oc2ccc(NC(=O)Cc3ccccc3)cc2C1=O,inactive
13,Cc1cccc(OCC(=O)Nc2cc(C)on2)c1,inactive
14,Cc1cc(C)cc(NC(=O)c2ccc(CSc3nnc(C)s3)cc2)c1,inactive
15,Cc1ccc2nc(-c3ccccc3Cl)cc(C(=O)Nc3cc(C)on3)c2c1,inactive
16,Cc1cccc(-c2noc(Cc3ccc(Cl)cc3)n2)c1,inactive
17,COc1ccc(NC(=O)Nc2ccc3c(c2)C(=O)N([C@@H](C)CO)C[C@@H](C)[C@@H](CN(C)Cc2ccc(C(F)(F)F)cc2)OCCCC[C@H](C)O3)cc1,inactive
18,CCOc1ccc(-c2nc(CSCC(=O)NCCN3CCOCC3)c(C)o2)cc1,inactive
19,COc1ccc(NC(=O)Nc2cccc3c2O[C@@H](CN(C)C(=O)Nc2cccc4ccccc24)[C@H](C)CN([C@H](C)CO)C3=O)cc1,inactive

row,Structure (SMILES),outcome
1,Cc1cc(=O)[nH]c(Nc2c(C)n(C)n(-c3ccccc3)c2=O)n1,inactive
2,Cn1ccnc1SCC(=O)Nc1ccccc1,inactive
3,CCOC(=O)c1cnn(-c2ccccc2)c1-n1cccc1,inactive
4,O=C(Cc1cccs1)Nc1nnc(Cc2ccccc2)s1,inactive
5,CC(=O)O[C@@H]1[C@H]2[C@@H](C[C@@H](C)[C@@H]3C=CC(=O)[C@@]13C)OC(=O)[C@@H]2C,inactive
6,COc1ccc(S(=O)(=O)NC(CC(=O)NCc2ccc3c(c2)OCO3)c2ccco2)cc1 (stereo unspecified),inactive
7,COc1ccc(S(=O)(=O)NCCC(=O)NCc2ccccc2)cc1,inactive
8,O=C(Nc1ncn[nH]1)c1c(Cl)ccc(Cl)c1Cl,inactive
9,CCCS(=O)(=O)N1CCCC(C(=O)NCCN2CCC(Cc3ccccc3)CC2)C1 (stereo unspecified),inactive
10,CCOC(=O)CC(=O)CSc1ncc(C(=O)OCC)c(N)n1,inactive
11,CC(=O)N(C)c1ccc(NC(=O)Cc2cccc3ccccc23)cc1,inactive
12,C[C@H]1CN([C@@H](C)CO)C(=O)c2cccc(NS(=O)(=O)c3ccc(Cl)cc3)c2O[C@H]1CN(C)Cc1ccc(-c2ccccc2)cc1,inactive
13,COc1ccc(OCC(O)CN2C(=O)NC(C)(C)C2=O)cc1 (stereo unspecified),inactive
14,CN(C)CCCNc1ncnc2c1cnn2Cc1ccccc1Cl,inactive
15,CNC(=O)Cn1ncc2c(C)n(Cc3ccc(C)cc3)c(C)c2c1=O,inactive
16,Cc1ccc(CC(=O)c2ccc(Cl)cc2)cc1,inactive
17,COC(=O)c1cccc(OCC(O)Cn2ccnc2)c1 (stereo unspecified),inactive
18,C[C@H]1CN([C@@H](C)CO)C(=O)Cc2cc(NS(=O)(=O)c3ccc(F)cc3)ccc2O[C@@H]1CN(C)Cc1ccc2c(c1)OCO2,inactive
